Screening data: PubChem BioAssay, Broad Institute
Shown is part of a subset that was picked to be rich in hits.
BL2 CD40 inh = inhibitors of CD40-induced NF-kB signaling, primary screen, BL2 cells, luciferase reporter, single point; CD40L-induced, 4 h; inhibition, % at 10 µM; 83,000 compounds, 0.94% hits; AID 1053188, 2014;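 active means mean inhibition of at least 50% with a set share of replicates also reaching that level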;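 further: 0% = neutral control wells and 100% = IKK inhibitor VII at 50 µM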
* marks the source's active call; other numbers are inactive results; + = active, no number; [ ] = remark or other dose.

SMILES	BL2 CD40 inh
COc1cc(C=CC(=O)c2cc(OC)c(OC)c(OC)c2)cc(OC)c1OC	65.0*
C[C@@H]1CN([C@@H](C)CO)C(=O)c2ccccc2-c2ccccc2CO[C@H]1CN(C)C(=O)c1ccccc1	-2.4
C[C@H](NC(=O)N(C)C[C@@H]1OCc2ccccc2-c2ccccc2C(=O)N([C@@H](C)CO)C[C@@H]1C)c1ccccc1	-17.3[25 µM]
CN(C)c1ccc(C=c2c3cc([N+](=O)[O-])ccc3n3c2cc(-c2ccccc2)[n+]3C)cc1	90.6*
Cn1nc(-c2ccc(Cl)cc2)nc2c(=O)n(C)c(=O)nc1-2	84.3*
CC(=O)Nc1nccc(-c2cc(-c3ccccc3)no2)n1	-89.7
CC1(C)CC(NCc2ccncc2)CC(C)(C)N1	5.1
O=C(O)C1CCCCN1S(=O)(=O)c1ccc2ccccc2c1 (stereo not drawn)	4.0
CN1CCN(C(=O)C[C@@H]2CC[C@H]3[C@H](COc4ccc(NC(=O)C5CCCC5)cc4C(=O)N3C)O2)CC1	-4.5
CNC(=O)Nc1ccc(S(N)(=O)=O)cc1	9.8
CO[C@@H]1CC[C@H]2CCN(C)C(=O)CCCN(C)C(=O)c3cc(C#N)ccc3OC[C@@H]1O2	3.6[25 µM]
CC(=O)c1sc2ccccc2c1OC(=O)c1ccco1	-5.9
O=C(CSC1=NCCS1)N1N=C(c2cccs2)CC1c1ccc(F)cc1 (stereo not drawn)	8.5
COc1cccc(CN2C[C@@H]3N[C@H](C2)C3c2ccc(-c3ccncc3)cc2)c1 (stereo partly drawn)	1.5[25 µM]
C[C@@H]1CCCCO[C@@H](CN(C)S(=O)(=O)c2ccccc2)[C@@H](C)CN([C@@H](C)CO)C(=O)c2cc(NC(=O)CCCN(C)C)ccc2O1	-5.6
O=C(C1CCCCC1)N1CCCn2c1nc1ccccc12	9.4
COC(=O)C1=C(C)NC(C)=C(C(=O)OCCCN2CCC(c3ccccc3)(c3ccccc3)CC2)[C@H]1c1cccc([N+](=O)[O-])c1	61.2*[25 µM]
CC(=O)NC[C@@H]1[C@@H](c2ccc(C3=CCCC3)cc2)[C@@H](CO)N1C(=O)CN(C)C	-15.6[25 µM]
O=C(N[C@@H]1CC[C@@H](CCNS(=O)(=O)c2ccc(F)cc2)O[C@@H]1CO)C1CCC1	-4.9[25 µM]
OCCOCCN1CCN(C2=Nc3ccccc3Sc3ccccc32)CC1	-0.1
C/C=C/c1cccc(-c2nc(C(=O)NC3Cc4ccccc4C3)cc3c2[C@H](CCO)N(C(C)=O)C3)c1	13.1[25 µM]
CCNC(=O)[C@@H]1[C@@H](CO)[C@@H]2Cn3c(ccc(-c4cccc(F)c4)c3=O)[C@H]1N2C(=O)c1ccccn1	-9.0[25 µM]
CCCNC(=O)N1[C@H](C#N)[C@H](c2ccc(C#Cc3cccc(F)c3)cc2)[C@H]1CO	76.5*[25 µM]
O=C(COc1ccccc1)Nc1ccc(Cl)cn1	-57.0
O=C(C1CCC1)N1CCCCN2[C@@H](CO)[C@@H](c3ccc(-c4ccncc4)cc3)[C@@H]2C1	0.7[25 µM]
SMILES	BL2 CD40 inh
COCCOC(=O)C1=C(C)NC(C)=C(C(=O)OC(C)C)C1c1cccc([N+](=O)[O-])c1 (stereo not drawn)	-25.9
N#C[C@@H]1[C@@H](c2ccc(C#Cc3cccnc3)cc2)[C@@H](CO)N1C(=O)NC1CCCCC1	19.8[25 µM]
N#C[C@@H]1[C@H](c2ccccc2/C=C/c2ccccc2)[C@H](CO)N1S(=O)(=O)c1ccccc1	18.1[25 µM]
N#C[C@H]1[C@H](c2ccc(C#Cc3ccc(F)cc3)cc2)[C@H](CO)N1C(=O)C1CCCC1	-13.3
c1ccc(-c2ccccn2)nc1	2.0
CC(=O)Nc1ccc2c(c1)C(=O)N(C)C[C@H](C)[C@@H](CN(C)C(C)=O)O2	2.2
COc1ccc(NC(=O)Nc2ccc3c(c2)C(=O)N([C@@H](C)CO)C[C@H](C)[C@@H](CN(C)S(=O)(=O)c2ccc(OC)cc2)O3)cc1	-6.0
COc1ccc(C#Cc2ccc([C@H]3[C@@H](CO)N4CCCCN(C)C[C@@H]34)cc2)cc1	+[25 µM]
N#C[C@@H]1[C@H](c2ccc(C#CC3CCCC3)cc2)[C@@H](CO)N1C(=O)Nc1ccc(F)cc1	48.2*
COCC(=O)N1[C@H](C#N)[C@@H](c2ccccc2C2=CCCCC2)[C@H]1CO	-4.7[25 µM]
CC(C)NC(=O)N1[C@@H](CO)[C@@H]2c3ccccc3N(C(=O)Nc3ccccc3)C[C@@H]21	-13.5
O=C(Nc1ccc(F)cc1)N1C[C@@H]2N[C@H](C1)C2c1ccc(/C=C/c2ccccc2)cc1 (stereo partly drawn)	24.5[25 µM]
CN(C)C(=O)c1ccc(-c2ccccc2[C@@H]2[C@@H](CO)N(C(=O)C3CCCC3)[C@H]2C#N)cc1	3.8
CC(C)N(Cc1ccccc1)C(=O)COC(=O)c1cnc(Cl)c(Cl)c1	61.1*
CCOc1ncccc1C(=O)OCC(=O)Nc1ccc(Cl)cn1	15.2
O=C(Nc1cc(F)ccc1F)N1C[C@H]2[C@@H](c3ccccc31)[C@H](CO)N2CC1CCCC1	-0.3[25 µM]
COc1ccc(C#Cc2ccc([C@@H]3[C@H](CO)N4CCCCN(C(=O)Nc5cccc(F)c5)C[C@@H]34)cc2)cc1	67.8*[25 µM]
O=C(Cc1ccncc1)Nc1ccc2c(c1)[C@@H]1C[C@@H](CC(=O)N3CCc4ccccc4C3)O[C@@H](CO)[C@@H]1O2	7.6[25 µM]
COc1ccccc1C#Cc1ccc2c(c1)[C@@H]1[C@@H](CCN1S(=O)(=O)c1cccc(C)c1)[C@H](CO)N2	-2.1[25 µM]
COc1cccc(-c2cccc(-c3nc(C(=O)O)cc4c3[C@@H](CCO)N(S(=O)C(C)(C)C)C4)c2)c1 (stereo partly drawn)	-7.2[25 µM]
O=S(=O)(c1cccc(-c2cn3ccccc3n2)c1)N1CCCCC1	6.8
COc1ccc2c3c(n(C)c2c1)[C@@H](CO)N(Cc1cccc(Cl)c1)CC31CCN(C(=O)C2CC2)CC1	25.3[25 µM]
COc1ccc(C(=O)Nc2ccc(N3CCOCC3)cc2)cc1S(=O)(=O)N1CCOCC1	16.8*
NC(=S)NN=Cc1c[nH]c2nccnc12	66.7*
C[C@H]1COCn2nncc2CC[C@H](Cc2ccccc2)C(=O)N1	1.9
SMILES	BL2 CD40 inh
CO[C@H](CN(C)S(=O)(=O)c1ccc(Cl)cc1)[C@H](C)CN(Cc1ccccc1Cl)[C@@H](C)CO	13.6
CC(=O)N(C)C[C@@H]1Oc2ccc(NS(C)(=O)=O)cc2C(=O)N(C)C[C@@H]1C	-0.9
CC(C)(C)c1cc(/C=C(\C#N)C(N)=S)cc(C(C)(C)C)c1O	56.4*[25 µM]
CN1c2ccc(C#Cc3cccnc3)cc2[C@@H]2[C@@H](CCN2C(=O)C2CCCCC2)[C@H]1CO	-8.3[25 µM]
O=C(C[C@@H]1C[C@@H]2c3cc(NC(=O)C4CCC4)ccc3O[C@@H]2[C@@H](CO)O1)NCc1ccccn1	-1.9[25 µM]
CC(C)N1C(=O)/C(=C\c2nc3ccccc3c(=O)[nH]2)c2ccccc21	32.6*
COc1cccc(NC(=O)C[C@H]2CC[C@H]3[C@H](COc4ccc(NC(=O)C5CCCC5)cc4C(=O)N3C)O2)c1	11.6
COCC(=O)N1CCC2(CC1)CN(S(C)(=O)=O)[C@H](CO)c1[nH]c3cc(OC)ccc3c12	-2.1[25 µM]
CCOC(=O)C1CCCN(CCC(C)c2ccccc2)C1 (stereo not drawn)	20.8
Cc1ccccc1-c1ccccc1[C@@H]1[C@H](C#N)N(C(=O)c2cccc(F)c2)[C@H]1CO	2.7[25 µM]
CCOc1ccc(OCc2cccc(C(=O)N3CCOCC3)c2)cc1	90.2*
O=C(Nc1ccc(F)cc1)N1CCCCN2[C@H](CO)[C@@H](c3ccc(C#Cc4ccccc4)cc3)[C@H]2C1	4.4
